Rows were chosen to be rich in hits. Some 5.2% of all compounds tested hit in one or more screens of this group.
Tau fibril FP = tau fibrillization inhibition (FP); hit rate 0.39% among 280,000; Potency, µM (doses to about 57.7 µM), for the others: at the highest dose activity, negative = inhibition, most hits filed as inhibitors; P10636; K18 P301L tau heparin fibrillization, Alexa594 FP, 6 h; note: potency is the fitted concentration of half-maximal effect; nearly all actives have a fitted effect of over 55% in size
Target sequence (P10636 561-689 P618L limits assumed): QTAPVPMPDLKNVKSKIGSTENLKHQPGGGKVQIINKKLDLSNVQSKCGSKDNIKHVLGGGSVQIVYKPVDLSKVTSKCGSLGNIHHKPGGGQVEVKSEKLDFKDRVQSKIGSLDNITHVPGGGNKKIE
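Human tau K18 […] P301L fragment, 15 uM unlabeled plus 0.24 uM Alexa 594-labeled tau (final), with compound and 20 uM heparin in 100 mM sodium acetate pH 7; 6 hr at 37 C, then Alexa 594 FP read.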
Sfp PPTase inh = blocks B. subtilis Sfp PPTase activity; Potency, µM, without a hit: largest response in the series, negative = inhibition, most hits filed as inhibitors; Biochemical Sfp PPTase activity, qHTS; hit rate 3.5% among 310,000;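 note: the enzyme is Sfp with the accession as filed and its product quenches rhodamine fluorescence; potency is the fitted concentration of half-maximal effect; 0% = enzyme reaction without inhibitor and -100% = no enzyme wells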
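Compounds were incubated with enzyme (final 15 nM) for 15 min at room temperature before substrate addition started the reaction. Fluorescence at 525 nm excitation, 598 nm emission was recorded immediately and after 30 minutes.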
Tau fibril ThT = tau fibrillization inhibition (ThT binding); hit rate 2.1% among 270,000; AID 1460; P10636; recombinant tau K18 P301L, heparin-induced fibrillization, ThT fluorescence; Potency, µM (series often up to 57.4 µM), for the others: at the highest dose activity, negative = inhibition, actives largely listed as inhibitors; note: potency is the fitted concentration of half-maximal effect; nearly all actives have a fitted effect of over 55% in size
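Tau K18 P301L fragment (15 uM unlabeled plus 0.24 uM Alexa 594-labeled) in 100 mM sodium acetate pH 7 with compound, fibrillization induced by 20 uM heparin for 6 hr at 37 C. Thioflavin T (30 uM) added, fluorescence read after 1 hr (ex 450, em 510 nm).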
FBPA coupling cs = inhibits coupling enzyme system, counter-screen for aldolase hits | hit rate 0.67% among 290,000 | activity change, negative = inhibition, % at 58.2 µM, hits read low | coupling enzyme system counterscreen, AmpLite Red fluorescence; in the data active = activity change below about -30%
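Activity here indicates interference with the coupling reaction, not aldolase inhibition. Compounds at 57.5 uM final met coupling enzymes for 10 min at RT; substrate and AmpLite Red detection followed, with a 525/598 nm fluorescence read after 20 min.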
Tau fluor cs = counter-screen for tau fibril formation inhibitors; Potency, µM (highest dose often 57.7 µM), without a hit: at the top dose activity change, negative = decrease; tau K18 P301L Alexa594 fluorescence, heparin fibrillization; hit rate 0.93% among 280,000; AID 1463; note: potency is the fitted concentration of half-maximal effect; nearly all actives have a fitted effect of over 55% in size
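Human tau K18 P301L (15 uM unlabeled, 0.24 uM Alexa 594-labeled) in 100 mM sodium acetate pH 7 with 20 uM heparin, 6 hr at 37 C. ThT 30 uM added, 1 hr ambient; Alexa 594 FP and total fluorescence read at 555/632 nm.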
An asterisk follows results filed as active; ? = inconclusive; nt = no result shown; [ ] = another dose, or the depositor's remark. Unless noted, calls come from the whole dose curve; as a rule, active = well fitted curve in the direction sought with a large enough effect; inconclusive = small, poorly fitted or top-dose-only effect, or another doubt; inactive = no such curve, though single readings can be large; an effect the other way counts as inactive or inconclusive. Unless noted, % is set by controls: 0 for no effect and ±100 for the full control effect.

SMILES	Tau fibril FP	Sfp PPTase inh	Tau fibril ThT	FBPA coupling cs	Tau fluor cs
CCOc1cc(Br)c(C2C(C(=O)OC)=C(C)NC3=C2C(=O)c2ccccc23)cc1OCC (stereo not drawn)	11%	nt	?	nt	?
CC(C)(C)c1cc(CCC(=O)NCc2cccnc2)cc(C(C)(C)C)c1O	nt	22µM*	nt	nt	nt
Cc1ccc(CNC(=O)CN2N=C(c3ccccc3)CCC2=O)cc1	-1%	nt	0%	nt	-9%
CN(C)S(=O)(=O)c1ccc(NC(=S)NC(=O)c2ccc(Br)o2)cc1	-17%	56µM*	-14%	-1	-25%
Cc1cc(C)cc(NC(=S)NCc2ccc3[nH]c4c(c3c2)CCCC4)c1	?	3%	?	-4	10µM*[quencher]
Nc1nc(N)c(C=Nc2ccc(Br)cc2)c(Nc2ccc(Br)cc2)n1	?	10%	28µM*	1	10µM*[quencher]
CCOC(=O)c1sc(NC(=O)CSc2nnc(Cc3ccccc3)o2)c(C#N)c1C	?	3.2µM*	28µM*	7	?
Cc1ccccc1Nc1c(-c2cccnc2)nc2ccc(Cl)cn12	6%	nt	-4%	nt	-13%
Cc1ccccc1OCCNc1cc(N2CC(C)NC(C)C2)ccc1[N+](=O)[O-] (stereo not drawn)	?	-16%	18µM*	-1	?
CCC1CCCCN1CCCNC(=O)c1[nH]c2ccccc2c1Sc1ccc(Cl)cc1 (stereo not drawn)	?	nt	7%	nt	?
Cn1c(O)c(N=NC(=O)c2ccccc2O)c2ccccc21	8%	?	13µM*	-2	-11%
Cc1n[nH]c(=S)n1/N=C/c1ccccc1OCc1ccc(Cl)cc1	-8%	50µM*	-6%	-6	-13%
N=C1/C(=C\c2coc3ccccc3c2=O)C(=O)N=C2SC(c3ccncc3)=NN12	?	-19%	13µM*	6	-24%
O=C(O)CCc1ccc(-c2ccc(Br)cc2)o1	-2%	18µM*	?	11	-6%
O=C(Nc1ccc(Cl)c(Cl)c1)OCc1cccnc1	14µM*	9%	18%	-1	?
CC(C)CSC1=NSC2=NC(=O)/C(=C\c3ccccc3)C(=N)N12	-1%	33%	?	6	-18%
Cc1ccccc1NC(=O)CN(C)S(=O)(=O)c1cccc2nsnc12	-1%	nt	-2%	nt	0%
COc1ccc(OC)c(CCNC(=O)c2cc3c(s2)-c2c(C)cccc2OC3)c1	-4%	nt	?	nt	-23%
COc1ccc(-n2c(N)c(C(=O)NCc3ccco3)sc2=S)cc1	-17%	4%	-9%	-11	-15%
CC1(C)CC(=O)C(=Cc2cn(-c3ccccc3)nc2-c2ccc(Cl)cc2)C(=O)C1	-2%	89µM*	3%	nt	5%
CC(C)(C)c1cc[n+](-c2[nH]c(=O)sc2/C=N/NC([S-])=Nc2ccccc2)cc1	-22%	35µM*	?	-3	-22%
O=C(COC(=O)c1ccc2c(c1[N+](=O)[O-])C(=O)c1ccccc1C2=O)NC1CC1	-5%	8%	10µM*	-33*	?
O=C(CCSc1ccccn1)c1ccccc1	?	79µM*	?	1	2%
CCOC(=O)Cn1cc(/C=C/[N+](=O)[O-])c2ccccc21	3%	-26%	?	-8	0%
CN1CCN(S(=O)(=O)c2cccc(C(=O)Nc3sc4c(c3C(N)=O)CCCC4)c2)CC1	-1%	56µM*	?	2	-21%
SMILES	Tau fibril FP	Sfp PPTase inh	Tau fibril ThT	FBPA coupling cs	Tau fluor cs
CCCC(c1nnnn1Cc1cccs1)N1CCN(C)CC1 (stereo not drawn)	-9%	-10%	2%	4	-2%
CC1COC(=O)O1 (stereo not drawn)	nt	0%	nt	-1	nt
Oc1ccc2c(c1)c1c3n2CCNC3CCC1 (stereo not drawn)	nt	15%	nt	-6	nt
Cc1cccc([C@@H]2CN(C)CCc3c2cc(O)c(O)c3Cl)c1	-2%	79µM*	-19%	-7	-18%
CC(=O)Nc1ccc(S(=O)(=O)N2CCC(c3nnnn3-c3ccccc3)CC2)cc1	-16%	nt	8%	nt	-15%
Cc1ccc(SC2=C(Sc3ccc(C)cc3)C(=O)c3ccccc3C2=O)cc1	14µM*	7.1µM*	3.2µM*	-30	2.5µM*[quencher]
CCOC(=O)c1sc(=S)n(-c2ccc(F)c(F)c2)c1N	-4%	22µM*	0%	0	-1%
Cc1nn(C(C)(C)C)c(OC(=O)c2cccc(F)c2)c1Sc1ccccc1	-2%	nt	?	nt	-20%
CCCCCCCC/C=C/CCCCCCCC(=O)NCCOP(=O)(O)O	nt	4%	nt	11	nt
CN1CCN(C(c2ccc(F)cc2)c2sc3nc(-c4ccco4)nn3c2O)CC1 (stereo not drawn)	-11%	nt	-13%	nt	-15%
CCCCOC(=O)c1ccc(OC(=O)c2sc3ncn(Cc4ccccc4Cl)c(=O)c3c2C)cc1	-4%	nt	-10%	nt	-11%
COc1ccc(-c2noc(CSc3nnc(C)n3-c3ccc(C)cc3)n2)cc1	4%	nt	?	nt	-21%
CC(=O)NS(=O)(=O)c1ccc(NC(=S)NC(=O)c2ccco2)cc1	-10%	?	-2%	5	-1%
O=C(NC(=S)Nc1cc(C(F)(F)F)ccc1Cl)c1ccccc1	-5%	-27%	-4%	0	-6%
CC(C)(C)N=C1SCC(C)(/C=N/O)S1 (stereo not drawn)	?	-8%	25µM*	1	-25%
COc1ccc(C(Nc2ccccn2)c2ccc3ccc(C)nc3c2O)cc1C (stereo not drawn)	3%	nt	16µM*	nt	-19%
CC(C)CO/N=C1/C[C@@H](O)[C@@H](O)[C@@H]2[C@@H]3C(=O)N(c4cccc(Oc5ccccc5)c4)C(=O)[C@H]3CC[C@H]12	0%[11.6 µM]	25%	-7%[11.5 µM]	0	-7%[11.6 µM]
Cc1ccc(S(=O)(=O)N2CCCC2C(=O)N(C)Cc2cccs2)cc1 (stereo not drawn)	-5%	25%	4%	-1	3%
Cc1cccc(-c2nnc(SCc3ccccc3)o2)c1	-13%	-12%	-20%	5	-14%
Cc1cc(N/N=C/c2ccccc2)nc(NCc2ccccc2)n1	-5%	?	-12%	0	?
COc1cc(/C=N\NC(=O)CN2CCOCC2)ccc1OCC(=O)Nc1ccc(C)c(C)c1	-8%	4%	?	4	-11%
O=C(CSc1ccc2c(c1)OCCO2)NCc1ccco1	-7%	35µM*	?	1	-9%
Nc1c(C(=O)NC2CCCC2)c2nc3ccccc3nc2n1N	-4%	32µM*	?	0	-24%
Cc1ccc(C2C(C#N)=C(N)SC(N)=C2C#N)o1	18µM*	13µM*	14µM*	-25	?
COc1cc(OC)c(NS(=O)(=O)c2c(C(=O)N3CCC(C)CC3)c(C)n(C)c2C)cc1Cl	10%	nt	-5%	nt	-6%

Assay outcomes as filed in PubChem.
